Measurements published in ChEMBL document CHEMBL3988442, “University of Dundee, Small-Polar-MMV Screening Library” (2021).

How the values were obtained:
[1] = target: T1, Aspartate--tRNA(Asp/Asn) ligase (Mycobacterium tuberculosis (strain ATCC 25618 / H37Rv)) (UniProt P9WFW3); assay: Assay for Asp RNA synthetase-1 from Mycobacterium tuberculosis; assay type: functional; set-up: scale not given: direction of the effect not stated beside the values; conditions: 30 µM; note: in the data most compounds retested in dose-response had high values
T1 sequence (whole entry): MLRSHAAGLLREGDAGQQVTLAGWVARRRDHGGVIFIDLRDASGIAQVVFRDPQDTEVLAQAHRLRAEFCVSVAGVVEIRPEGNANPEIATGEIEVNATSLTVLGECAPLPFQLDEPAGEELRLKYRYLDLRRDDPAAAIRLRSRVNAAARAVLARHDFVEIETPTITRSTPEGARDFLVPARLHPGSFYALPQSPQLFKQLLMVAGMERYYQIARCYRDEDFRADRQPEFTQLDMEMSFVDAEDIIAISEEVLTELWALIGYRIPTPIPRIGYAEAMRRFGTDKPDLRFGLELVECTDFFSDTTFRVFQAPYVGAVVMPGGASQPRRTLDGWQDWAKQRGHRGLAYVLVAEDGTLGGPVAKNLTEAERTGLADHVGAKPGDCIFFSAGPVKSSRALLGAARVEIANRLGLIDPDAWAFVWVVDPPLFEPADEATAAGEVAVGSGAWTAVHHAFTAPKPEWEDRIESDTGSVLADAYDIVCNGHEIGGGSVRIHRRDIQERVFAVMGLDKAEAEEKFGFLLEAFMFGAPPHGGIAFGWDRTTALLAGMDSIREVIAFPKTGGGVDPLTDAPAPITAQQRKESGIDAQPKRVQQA

[2] = target: Shiga toxin 2 (Escherichia coli O157:H7) (UniProt P09385+P09386); assay: E. coli 0.157:H7 Shiga Toxin SOP - stx2 screening assay; assay type: functional; set-up: scale not given: direction of the effect not stated beside the values; conditions: 30 µM

| Compound | Percent Effect [1] [%] | Percent Effect [2] [%] |
| --- | --- | --- |
| CC(C)c1nn(C)c(N2CCOCC2)c1CNC(C)c1cccs1 (stereo not given) | -0.59 | 33.2 |
| Cc1ccc(C(CNC(=O)NCc2cc[nH]n2)N2CCOCC2)o1 (stereo not given) | 0.256 | -34.1 |
| O=C(NCC1CC1)[C@H]1C[C@@H]2CN(S(=O)(=O)Cc3ccccc3)C[C@H]1O2 | 4.1 | -14.6 |
| CN(C)C(=O)N1C[C@@H]2CC[C@H](C1)N(Cc1ccc3nsnc3c1)C2 | 6.27 | -56.9 |
| COc1ccc(C2CC(=O)Oc3cc(C)[nH]c(=O)c32)cc1 (stereo not given) | 0.232 | -8.78 |
| Cn1cc(C(=O)NC2CCN(C(=O)NCCSC(F)(F)F)CC2)cn1 | 0.597 | -30.6 |
| CNC(=O)c1cc(S(=O)(=O)C(C)C)cs1 | -3.82 | -3.3 |
| CC(C)(C)c1ncc2c(n1)CN(C(=O)c1ccncc1)C2 | 2.51 | -10.4 |
| CN(Cc1cnn(C)c1)C(=O)NC1CCN(Cc2ccccn2)CC1 | 5.83 | -5.06 |
| CC(NC(=O)NCc1ccoc1)c1ccc2c(c1)CCC(=O)N2 (stereo not given) | -9.2 | -43.2 |
| CCCc1n[nH]c(C2CN(C(=O)C3=COCCC3)CCO2)n1 (stereo not given) | -5.39 | 19 |
| Cc1oncc1C(=O)N1CCC2(C1)CN(c1cccnc1)C(=O)CN2C (stereo not given) | -6.17 | -13.7 |
| CN1CC(=O)N(c2cccc(F)c2)CC12CCN(S(C)(=O)=O)C2 (stereo not given) | -0.565 | 8.46 |
| CCn1c(CN2CCCC2)nnc1C1CCN(Cc2ccc(C)o2)CC1 | -0.695 | 1.78 |
| C[C@@H]1CN(C2(C(=O)N3CCCCCC3)Cc3ccccc3C2)C[C@H](C)O1 | -2.09 | 3.06 |
| Cc1cc(C)n(C2CCCN(C(=O)Cc3csc(C)n3)C2)n1 (stereo not given) | -6.85 | 5.9 |
| COC(=O)c1cc(C(=O)N2CCCCCC2)n(-c2ccccc2)n1 | -0.856 | 30.9 |
| CN(CC1CN(Cc2cn3ccsc3n2)CCO1)c1cccnn1 (stereo not given) | -3.78 | -9.36 |
| O=C(CCOc1ccc(Cl)cc1)N1CCN(c2cnccn2)CC1 | 0.879 | -12.7 |
| CC(Cn1cccn1)NC(=O)NCc1ccccn1 (stereo not given) | -4.37 | -30.2 |
| CCc1ccc(C(=O)N2CCCC(n3cncn3)C2)o1 (stereo not given) | 1.95 | -18.7 |
| COc1cccc(-c2nc(C)c(C(=O)N[C@@H](C)C(=O)O)s2)c1 | -1.66 | -52 |
| O=C(c1ccc(OCC2CC2)nc1)N1CCCC(n2cncn2)C1 (stereo not given) | 1.48 | -39.7 |
| Cc1cc(C)n(C2CN(Cc3noc(-c4ccccc4)n3)C2)n1 | 4.04 | -51.5 |
| c1nc2c(c(C3CC3)n1)CCN(Cc1ccc3c(c1)OCO3)CC2 | -2.19 | -20.6 |

| Compound | Percent Effect [1] [%] | Percent Effect [2] [%] |
| --- | --- | --- |
| Cc1ccn(-c2ccc(C(=O)N3CCCC(C(N)=O)C3)cc2)n1 (stereo not given) | -3.4 | 8.96 |
| O=C(c1ccsc1)N1CCCC(c2cc(C(F)(F)F)[nH]n2)C1 (stereo not given) | 7.19 | 28 |
| CC1CCCN(C(=O)CCc2cccnc2)C1 (stereo not given) | -4.28 | -0.0678 |
| COCC1CN(C(=O)c2cccn2C)Cc2nccn2C1 (stereo not given) | -0.897 | -15.6 |
| O=C(c1ccc(Br)o1)N1CCCC(n2cncn2)C1 (stereo not given) | 5.01 | -10.4 |
| CCn1c(CN2CCN(CC(N)=O)CC2)nc2c(F)cccc21 | -3.37 | 6.95 |
| Cc1nc(C)n(CC2CN(Cc3cccc4c3OCCO4)CCO2)n1 (stereo not given) | -4.36 | 23.8 |
| O=C(CCC1CCCC1)NCCn1nc(C2CCNC2)c2cccnc21 (stereo not given) | -0.368 | -19.4 |
| Cn1cccc1CN1CCC2(CCCN(C(=O)c3cnccn3)C2)C1 (stereo not given) | 11.1 | -9.19 |
| COc1cccc(CN2CCN(C(=O)CN3CCOCC3)CC2)n1 | -3.48 | -2.5 |
| O=C(N1CCCC1)N1CCC2(CCCN(CCOc3ccccc3)C2)C1 (stereo not given) | -0.364 | -4.82 |
| CCn1c(C)cc(C(=O)N2CCCC(c3nc(C)no3)C2)c1C (stereo not given) | 3.31 | 9.36 |
| Cc1noc(C2CCC3(CCN(C(=O)C4=CCCCC4)CC3)O2)n1 (stereo not given) | -2.98 | 7.42 |
| Cc1c(Br)cccc1C(=O)NC(C)CN1CCCC1=O (stereo not given) | -1.01 | 1.67 |
| Cn1nc(C2CN(C(=O)c3cscn3)C2)c2nccnc21 | 2.04 | 8.15 |
| CC(C(=O)NCCOc1ccc2c(c1)OCO2)n1cncn1 (stereo not given) | -7.68 | -4.93 |
| Cn1cccc1C(=O)N1CCn2cc(CNC(=O)CC3CC3)nc2C1 | -0.0735 | -50.9 |
| CCC(=O)Nc1nnc(CCCOc2ccccc2)s1 | -2.47 | -12 |
| Cc1ccccc1[C@@H]1CN(C(=O)c2ccc3[nH]nnc3c2)C[C@H]1C(=O)O | 2.17 | -15.8 |
| CN1CCCC(c2cccc(Cc3ccccc3Cl)n2)C1 (stereo not given) | -5.43 | 6.38 |
| CCCC(C)CN1CCC(n2cc(CCCO)nn2)CC1 (stereo not given) | 1.56 | -23.7 |
| CCc1nc(C2CCCN2C(=O)c2nc(C)n3ccccc23)no1 (stereo not given) | -1.96 | -2.42 |
| CC(=O)N(Cc1ncc(C)o1)C1CCN(Cc2noc(C)n2)C1 (stereo not given) | 5.42 | 4.63 |
| CNC(=O)CN1CCC(NC(=O)N(C)Cc2cc(C)on2)CC1 | -6.28 | 19 |
| COc1ccccc1-c1cc(C(F)(F)F)c2c(C)nn(CC(=O)O)c2n1 | 3.1 | -13.7 |

| Compound | Percent Effect [1] [%] | Percent Effect [2] [%] |
| --- | --- | --- |
| Cn1ncc(NCc2cc(F)cc(F)c2)c(Cl)c1=O | -1.31 | -23.1 |
| CC(=O)N1CCCN(C(=O)c2oc(Br)cc2C)CC1 | -0.167 | -13.6 |
| Cc1ccc(CN(C)C(=O)CN2CC(n3cccn3)C2)o1 | 1.26 | -26.8 |
| CC(C)(C)C(=O)Cn1nc(-c2ccccc2F)ccc1=O | -2.79 | -9.41 |
| CN(C)CC1CSCCCN1C(=O)Nc1ccc(C(C)(C)C)cc1 (stereo not given) | 0.656 | 11.6 |
| CC(C)N1CCC(CNCc2c[nH]nc2C(C)(C)C)C1 (stereo not given) | 7.32 | 11.2 |
| CC(O)CN1CCN(C(=O)c2ccn(-c3cccc(Cl)c3)n2)CC1 (stereo not given) | -5.25 | 7.58 |
| Cc1noc(C)c1CNc1cc(N2CCCC2CO)ncn1 (stereo not given) | -7.32 | -11.6 |
| O=C(c1ccc2[nH]ccc2c1)N1CCn2cnc(COCC3CC3)c2C1 | 7.07 | -13.5 |
| Cc1ccc(S(=O)(=O)N2C[C@@H]3C[C@@H](NC(=O)C(C)(C)C)[C@@H]3C2)cc1 | 1.47 | 6.78 |
| CN1CCCC[C@@H]2[C@H]1[C@@H](c1ccccc1)CCN2C(=O)c1ccccc1 | -4.21 | -4.17 |
| Cc1ccc(C2(CN3CCCC3)CCNCC2)nc1 | -4.12 | -12 |
| COc1ncc(C2(O)CCN(Cc3cccs3)CC2)c(OC)n1 | -0.868 | -24.4 |
| COc1ccc(C(=O)N(C)Cc2nnc3ccccn23)c(OC)c1 | 0.49 | 24.6 |
| CCCc1noc(CN2CCCC2c2c(C)nn(C)c2OC)n1 (stereo not given) | -5.33 | 4.3 |
| Cc1cc(-c2cnc(NCc3cccnc3)nc2C(C)(C)C)on1 | 2.07 | 2.89 |
| CC(C)(C)c1n[nH]c(C2CN(C(=O)CCc3cscn3)CCO2)n1 (stereo not given) | -2.97 | 7.94 |
| Cc1ccc(C(O)CNCc2c(C(C)C)nn(C)c2N(C)C)cc1 (stereo not given) | -5.77 | 10.4 |
| Cc1cccc2nc(C(=O)N3CCC(Nc4cccnn4)CC3)cn12 | -1.93 | 8.8 |
| CCN(CC)C(CNC(=O)c1ccc(S(C)(=O)=O)cc1)c1ccco1 (stereo not given) | -0.521 | -4.44 |
| CC(NC(=O)c1cccs1)C(=O)NCc1cccnc1N1CCCCC1 (stereo not given) | -3.06 | 11 |
| COc1ccc(C)cc1CN(C)Cc1nc2c(cnn2C)c(=O)[nH]1 | 1.01 | 46.7 |
| CCS(=O)(=O)CCN1CCCC1c1noc(C2CC2)n1 (stereo not given) | -2.94 | -0.711 |
| CCc1nc(C2CCCN2C(=O)CCn2cncn2)no1 (stereo not given) | 3.36 | 5.08 |
| COc1ccc(OC)c(CCNC(=O)NC(C)Cn2ccnc2)c1 (stereo not given) | -6.68 | 31 |

| Compound | Percent Effect [1] [%] | Percent Effect [2] [%] |
| --- | --- | --- |
| CCc1nc(C2CCCN2CC(=O)Nc2sc(C)c(C)c2C)no1 (stereo not given) | 0.212 | 8.78 |
| O=C(C1CCC1)N1CCC2(COCc3cnc(N4CCOCC4)nc32)C1 (stereo not given) | 2.45 | -34.1 |
| Cc1cc(C)c(CNC(=O)N(C)CC2CCCCO2)c(=O)[nH]1 (stereo not given) | 2.7 | 28.8 |
| CCn1cc(NC(=O)NCC(O)c2ccccc2)cn1 (stereo not given) | -0.4 | -5.7 |
| CCNC(=O)c1ccnc(NCC2COc3cc(OC)ccc3C2)c1 (stereo not given) | -2.64 | -9.33 |
| Cc1nn(C)c(N(C)C)c1CNCc1ccccc1Cn1cncn1 | -4.47 | 10.9 |
| CS(=O)(=O)N1CC[C@H]2[C@H](C[C@@H](Cn3cncn3)N2CC2CC2)C1 | 10.1 | -8.81 |
| N#Cc1cccc(S(=O)(=O)NC(=O)COc2ccc3c(c2)CCC3)c1 | -0.478 | 8.82 |
| Cc1cccc(C)c1NC(=O)CCNC(=O)c1ccoc1 | -1.5 | 15.3 |
| Cc1ccc(CN2CC(C(=O)Nc3ccccc3)C3(CCOCC3)C2)s1 (stereo not given) | 8.04 | -1.18 |
| Cc1ccccc1CSc1nc(N)cc(N2CCOC(C(N)=O)C2)n1 (stereo not given) | 3.12 | -13.5 |
| Cn1cc(CN2CC[C@@H]3O[C@H](C(=O)N4CCOCC4)C[C@@H]32)cn1 | 0.521 | -23.7 |
| C[C@H]1C[C@@H]2CCN(C(=O)c3ccncn3)C[C@H]2O1 | 4.15 | -27.6 |
| O=C(NCCS(=O)(=O)N1CCc2ccccc21)c1c(O)cc(F)cc1F | -2.88 | 23 |
| O=C(Cc1csc(-c2ccco2)n1)N1CCN(c2cnccn2)CC1 | -2.43 | -70.6 |
| CC(C)Cc1noc(CN2CCN(c3nccs3)CC2)n1 | -4.73 | 11.6 |
| COCCN(Cc1ccc(F)cc1Cl)C(=O)c1ccc(=O)[nH]n1 | -1.92 | 2.84 |
| c1cncc(OCC2CN(Cc3ccco3)Cc3nccn3C2)c1 (stereo not given) | -1.34 | -17.2 |
| CCn1ccnc1CN1CCC(N(C)Cc2ncc(C)o2)C1 (stereo not given) | -4.45 | -39.6 |
| CC(C)Oc1ncccc1CNC(=O)C1CCCN(C(=O)C2CC2)C1 (stereo not given) | -4.79 | 33.3 |
| Cc1nc2n(n1)CC(NCc1cc(Cl)c3c(c1)OCCCO3)CC2 (stereo not given) | 6.55 | 22.8 |
| CCc1ncc(CNC2CC(=O)N(CCc3cccc(Cl)c3)C2)cn1 (stereo not given) | -0.729 | -24.9 |
| COc1ccc(C(O)CNC(=O)NCc2csc(C)n2)cc1 (stereo not given) | -1.2 | -23.7 |
| CNS(=O)(=O)Cc1ccc(CNC(=O)Nc2cn[nH]c2)cc1 | -0.228 | -4.62 |
| Cn1cc(N2CCC3(CCN(Cc4nccs4)C3)C2=O)cn1 (stereo not given) | -0.749 | -2.2 |
